The source of these data is PubChem BioAssay AID1085 (Emory University Molecular Libraries Screening Center, 2008).

A word on the inhibition: it is the relative decrease from the control value, in per cent.

Structures are written as SMILES. About 930 (0.42%) of roughly 220,000 compounds were called active. Only a selection was taken, and actives are over-represented in it overall. Values without a mark were called inactive. No stated cut-off is given here; in the data, active means inhibition above about 50%; inactive means the rest.

Chain of Glycoprotein 42 (Epstein-Barr virus (strain AG876)) (Q1HVG2 whole entry, looked up): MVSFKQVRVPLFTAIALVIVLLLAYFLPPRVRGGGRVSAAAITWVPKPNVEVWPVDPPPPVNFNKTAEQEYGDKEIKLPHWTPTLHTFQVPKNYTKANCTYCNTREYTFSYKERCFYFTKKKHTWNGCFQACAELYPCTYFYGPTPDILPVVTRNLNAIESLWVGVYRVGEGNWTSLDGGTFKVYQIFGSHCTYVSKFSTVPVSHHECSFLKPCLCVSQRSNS

The assay addresses Glycoprotein 42 (Epstein-Barr virus (strain AG876)) (UniProt Q1HVG2). In words: Epstein-Barr virus gp42 inhibitors, primary screen, biochemical, uHTS, fluorescence polarization (AID 1085). The settings on record: Fluorescence polarization binding assay, mP read-out; hits give high values; tested at 21.74 µM. In general terms: In fluorescence polarisation assays a small probe gives low polarisation when free and higher when bound to something large.
Consider `COCCOC(=O)c1sc(=S)n(CCOC)c1N`, for which the inhibition is 85.3% (active).
For the compound `CC1CCCN(S(=O)(=O)c2ccc(N(C(=O)c3cnccn3)C(C(=O)NC3CCCCC3)c3cccs3)cc2)C1` (configuration not stated), the inhibition was -17.8%.
As to `CCn1c(COc2ccccc2)nnc1SCC(=O)NCc1ccco1`, the inhibition is 2.39%.
Turning to `CC1CN(S(=O)(=O)c2ccc(C(=O)Nc3sccc3C(N)=O)cc2)CC(C)O1` (configuration not stated), the inhibition was 6.08%.
Then `COC(=O)c1sc(=S)n(-c2ccccc2)c1N`, with -22.9%; and `COc1cc(N2CCCC2)c(OC)cc1/C=C(/C#N)c1cccc(Br)c1`, with 112% (active).
As to `CN(C)c1ccc(NC(=S)N(CCc2ccccc2)C2CC(=O)N(c3c(Cl)cccc3Cl)C2=O)cc1` (configuration not stated), the inhibition is -7.96%.
On to `COCCNC(=O)Nc1ccc2nc(-c3ccco3)c(-c3ccco3)nc2c1`, for which the inhibition is 52.7% (active).
For `CSc1cc(C)n(-c2ccccc2C)c(=S)c1C(C)=O`, the inhibition was -23.5%.
With `CCN(CC(=O)Nc1ccc(S(=O)(=O)N2CCCC2)cc1)CC(=O)Nc1cccc(OC)c1`, the inhibition is -7.32%.
`Cc1ccccc1N1C(=O)C(Oc2ccc(Cl)cc2)C1CNCC1CCCO1` (configuration not stated): the inhibition is -2.06%.
As for `CCOC(=O)C(C)n1nc(-c2ccccc2)c2ccccc2c1=O` (configuration not stated), the inhibition is -6.93%.
In the case of `COc1ccc(/C(C)=N/NC(=O)CCC(=O)Nc2ccc(Cl)cc2Cl)c(OC)c1`, the inhibition is -0.68%.
Take `COc1ccc(-n2cnnc2SCC(=O)Nc2cccc([N+](=O)[O-])c2)cc1`: the inhibition is 6.38%.
Then `CN(c1ccccc1)S(=O)(=O)c1cccc(NC(=O)Cc2c(F)cccc2Cl)c1`, with 13.1%; and `C(=N\N1CCN(c2ccccn2)CC1)/C1=C(N2CCOCC2)C(=C/c2ccccc2)/CC1`, with 22.4%; and `CN1CCN(CCCCOc2ccccc2-c2ccccc2)CC1`, with -24.1%.
For the compound `O=C(COC(=O)CNS(=O)(=O)c1ccccc1)NC12CC3CC(CC(C3)C1)C2`, the inhibition was -4.36%.
Then `CCN(CC)S(=O)(=O)c1ccc(N2CCOCC2)c(NC(=O)C2COc3ccccc3O2)c1` (configuration not stated), with -2.58%; and `O=S(=O)(c1ccc(F)cc1)N1CCN(C(=S)NC2CCCC2)CC1`, with -9.24%.
With `Cc1ccc(C(=O)NNc2ncnc3ccccc23)cc1`, the inhibition is -1.4%.
Then `O=C(O)CS/C(=C\c1ccc(F)cc1)c1nc2ccccc2s1`, with -2.63%; and `CN(C(=O)COC(=O)c1cc(-c2ccco2)nc2ccccc12)C1CCS(=O)(=O)C1` (configuration not stated), with 95.4% (active).
`Cc1cc(-c2nc(C)c(-c3nnc(SCC(=O)Nc4ccccc4)n3C)s2)no1`: the inhibition is -5.93%.
Take `CCCN1CC=C2C(C#N)=C(N)C(C#N)(C#N)C(c3cc(OC)ccc3OC)C2C1` (configuration not stated): the inhibition was 36.5%.
With `COCCn1c(Cc2cccn2C)nnc1SCC(=O)Nc1nccs1`, the inhibition is 0.89%.
Consider `Cc1ccc(-c2nnc(SCC(=O)N/N=C/c3cccs3)n2-c2ccc(C)cc2)cc1`, for which the inhibition was -4.61%.
`O=C1c2cccc3c([N+](=O)[O-])ccc(c23)C(=O)N1CC1CCCO1` (configuration not stated): the inhibition was 64.2% (active).
As to `NC(=O)c1sc2nc3c(c(-c4ccccc4)c2c1N)CCC3`, the inhibition was 68.4% (active).
The value for `CC1=C(C(=O)OCc2ccccc2)C(c2ccco2)n2ncnc2N1` (configuration not stated) was 4.92%.
In the case of `O=C(COc1ccc(/C=N/NC(=O)c2ccc(O)cc2)cc1)Nc1ccc([N+](=O)[O-])cc1`, the inhibition is 77.5% (active).
Then `CNC(=O)c1ccsc1NC(=O)c1ccc(S(=O)(=O)N2CCc3ccccc32)cc1`, with 0.14%; and `Cn1cc(CN2CCCC(CO)C2)c(-c2ccc(Oc3ccccc3)cc2)n1` (configuration not stated), with -12.6%.
For the compound `CSc1ccccc1NC(=O)CN(C)CC(=O)Nc1cccc(Br)c1`, the inhibition is -0.02%.
In the case of `C=CCn1c(SCC(=O)Nc2nc3ccccc3s2)nnc1-c1ccccc1O`, the inhibition is -0.36%.
Regarding `CC(C)CCN1CCN(C/C=C/c2ccco2)CC1CCO` (configuration not stated), the inhibition was 0.69%.
The value for `O=C(Nc1ccc(Cl)cc1)C1c2cccc[n+]2CC(=O)N1Cc1ccc2c(c1)OCO2` (configuration not stated) was -27%.
